Reference: article PMC7883291

How the values were obtained:
Assay in all cases: cross-link between two proteins; cross-linking mass spectrometry
[1] = target: Acyl carrier protein, mitochondrial (UniProt P52505)
[2] = target: NADH dehydrogenase [ubiquinone] 1 beta subcomplex subunit 11, mitochondrial (UniProt Q8HXG5)
[3] = target: T1, Cytochrome b-c1 complex subunit 2, mitochondrial (UniProt P23004)
T1 sequence: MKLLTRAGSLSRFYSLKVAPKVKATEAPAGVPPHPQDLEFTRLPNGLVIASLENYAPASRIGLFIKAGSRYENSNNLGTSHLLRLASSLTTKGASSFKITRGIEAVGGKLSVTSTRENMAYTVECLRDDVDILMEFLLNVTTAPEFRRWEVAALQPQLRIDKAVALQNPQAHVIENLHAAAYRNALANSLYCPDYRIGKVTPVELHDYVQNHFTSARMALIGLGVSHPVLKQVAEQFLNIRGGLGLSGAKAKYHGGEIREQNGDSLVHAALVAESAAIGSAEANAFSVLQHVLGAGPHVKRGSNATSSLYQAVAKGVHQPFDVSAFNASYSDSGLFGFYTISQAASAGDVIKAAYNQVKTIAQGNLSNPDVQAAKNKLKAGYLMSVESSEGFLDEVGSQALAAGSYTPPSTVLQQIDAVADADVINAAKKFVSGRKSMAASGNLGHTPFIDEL

[4] = target: NADH dehydrogenase [ubiquinone] 1 alpha subcomplex subunit 9, mitochondrial (UniProt P34943)
Sequence of NADH dehydrogenase [ubiquinone] 1 alpha subcomplex subunit 9, mitochondrial (P34943 whole entry, one chain of several): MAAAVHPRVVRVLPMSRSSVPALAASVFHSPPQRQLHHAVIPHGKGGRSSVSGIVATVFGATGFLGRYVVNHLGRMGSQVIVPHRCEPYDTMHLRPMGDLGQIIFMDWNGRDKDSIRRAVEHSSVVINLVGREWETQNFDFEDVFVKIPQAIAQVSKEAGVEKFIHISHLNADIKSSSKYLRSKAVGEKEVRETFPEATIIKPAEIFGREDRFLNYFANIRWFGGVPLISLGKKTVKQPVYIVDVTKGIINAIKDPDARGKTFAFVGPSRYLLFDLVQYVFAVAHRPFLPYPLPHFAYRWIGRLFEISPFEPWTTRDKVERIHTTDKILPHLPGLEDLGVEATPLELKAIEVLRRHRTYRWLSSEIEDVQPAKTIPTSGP

Sequence of NADH dehydrogenase [ubiquinone] 1 beta subcomplex subunit 11, mitochondrial (Q8HXG5 whole entry, one chain of several): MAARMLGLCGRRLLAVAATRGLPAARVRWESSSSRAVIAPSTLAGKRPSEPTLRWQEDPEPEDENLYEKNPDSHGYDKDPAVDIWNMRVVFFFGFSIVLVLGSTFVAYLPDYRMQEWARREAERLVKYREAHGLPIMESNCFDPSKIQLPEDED

For G5E543, the “listed as a hit” value [1] was “yes” and the “listed as a hit” value [2] was “yes”.

With A0A3Q1MBD7 the “listed as a hit” value [3] was “yes”.

With A8WFQ0 the “listed as a hit” value [4] was “yes”.
